Assay outcomes as filed in PubChem BioAssay.
Most compounds without a hit are left out; they make up all but 2.1% or so of the library.
APP 5UTR inh = APP translation inhibition; SH-SY5Y APP 5'UTR-luciferase reporter, luminescence; inhibition, % at 2 µM; 190,000 compounds, 0.82% hits;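 active = inhibition above a set limit, derived from the sample mean plus 3 SD, cut at about 45% in these data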
KLF5 inh = inhibitors of KLF5 expression | inhibition, % at 5 µM | 290,000 compounds, 0.23% hits | DLD-1 KLF5 promoter-luciferase reporter, luminescence;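 active = inhibition above a per-plate limit of that plate's mean compound inhibition plus 3 SD, cut at about 60% in these data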;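 note: higher means less KLF5 promoter-driven luciferase light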
Ba/F3 V617F tox = reduce viability of Ba/F3 cells dependent on JAK2V617F | Ba/F3 EpoR-JAK2V617F viability, ATP luminescence | inhibition, % at 5.6 µM | AID 1446 | 220,000 compounds, 1.1% hits;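 active = inhibition above the campaign mean plus 3 SD over all tested compounds, cut at about 24% in these data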;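 note: cytokine-independent growth of Ba/F3 cells driven by EpoR plus mutant JAK2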
IEC-6 cytotox = counter-screen for KLF5 inhibitors: cytotoxicity in IEC-6 cells; IEC-6 cytotoxicity, luminescence viability; inhibition, % at 5 µM; 290,000 compounds, 0.78% hits; in the data active = inhibition above about 22%
BaF3 tox = counter-screen for JAK2V617F inhibitors: parental Ba/F3 viability inhibitors. CellTiter-Glo ATP luminescence. inhibition, % at 5.6 µM. 220,000 compounds, 1.1% hits;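 active = inhibition above a per-campaign cutoff, the mean inhibition of all tested compounds plus 3 SD, cut at about 27% in these data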
aSyn UTR inh = 5' untranslated region of α-synuclein, MLPCN primary screen. AID 1813. alpha-synuclein 5'UTR reporter, inhibitor activity. inhibition, % (tested at 7.5 µM). 300,000 compounds, 0.82% hits; in the data active = inhibition above about 60%;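 note: H4 neuroglioblastoma cells stably carrying SNCA 5'UTR luciferase fusion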
BaF3 tox 2 = reduces parental Ba/F3 viability, JAK2V617F counter-screen | shares compounds with Ba/F3 V617F tox | CellTiter-Glo luminescence; cells kept alive by added IL-3 | inhibition, % at 5.6 µM | 580 compounds, 31% hits | AID 1520;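 active = cell growth inhibition above the hit limit set in the earlier mutant JAK2 cell screen, cut at about 27% in these data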
JAK2V617F conf = Ba/F3 EpoR-JAK2V617F viability loss, confirmation; shares compounds with Ba/F3 V617F tox; CellTiter-Glo luminescence; inhibition, % at 5.6 µM; 580 compounds, 66% hits; AID 1521;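 active = mean inhibition above the hit cutoff derived in the earlier primary screen, cut at about 25% in these data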;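 note: higher means lower luminescence from reduced cell ATP and viability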
Hits are given with their value; – = inactive; · = no result given.

SMILES | APP 5UTR inh | KLF5 inh | Ba/F3 V617F tox | IEC-6 cytotox | BaF3 tox | aSyn UTR inh | BaF3 tox 2 | JAK2V617F conf
CCOC(=O)c1c(C)[nH]c(C(=O)OCC(=O)c2ccc3c(c2)NC(=O)CO3)c1C | · | · | · | · | · | – | · | ·
Cn1nnnc1Sc1ncnc2scc(-c3ccccc3)c12 | – | – | – | – | – | – | · | ·
Cc1ccc(C)c(Sc2ccc(NC(=O)CCl)cc2)c1 | 60 | – | 50 | – | – | – | – | 86
CC(=O)Nc1ccc2c(c1)CCCC2=O | · | – | – | – | – | – | · | ·
CSCc1ccc(C(=O)N2CCC(CCC(=O)N(C)Cc3ccccc3)CC2)o1 | · | – | · | – | · | – | · | ·
CCCCOc1ccccc1C1C(C(=O)OC)=CN(CC)C=C1C(=O)OC | – | – | 29 | – | – | – | 30 | 35
O=C1CCCc2ccccc2N1Cc1ccc(F)cc1 | – | – | – | – | – | – | · | ·
Cc1cc(C(N)=O)nn1-c1c(Cl)cc(Cl)cc1Cl | · | – | – | – | – | – | · | ·
Cc1cc(C)cc(NC(=O)C2CCN(S(=O)(=O)c3ccc4c(c3)NC(=O)C(C)S4)CC2)c1 (stereo unspecified) | · | – | · | – | · | – | · | ·
N#Cc1ccc(S(=O)(=O)NC2CC2)cc1 | · | – | · | – | · | – | · | ·
O=C(N/N=C/c1cccc([N+](=O)[O-])c1)c1cnccn1 | – | – | – | – | – | – | · | ·
O=C(/C=C/c1c[nH]c2ccccc12)c1ccccc1 | – | – | – | – | – | – | · | ·
CC(=O)n1cc(N(C(=O)CCl)c2ccc(Cl)cc2)c2ccccc21 | · | – | 98 | – | – | 103 | 104 | 98
O=C1N/C(=C\c2ccccc2)c2ccccc21 | – | – | 38 | – | – | – | – | 45
Cc1ccc(CNC(=O)Cn2nnc(C(=O)Nc3cccc(C)c3C)c2N)cc1 | · | – | · | – | · | – | · | ·
c1ccc(-c2nc(-c3ccccn3)no2)cc1 | – | – | 25 | – | – | – | 29 | –
O=[N+]([O-])/C(C=Nc1ccccc1O)=C\Nc1ccccc1O | · | – | 39 | – | – | – | – | 68
CCCc1ccc(NC(=O)C2CCCN(c3cnccn3)C2)cc1 (stereo unspecified) | · | – | · | – | · | – | · | ·
COc1ccc(N2C(=O)C3CCCN3C2=S)cc1 (stereo unspecified) | · | – | · | – | · | – | · | ·
COc1ccc(-c2cnnc(N/N=C/c3ccc(O)c(O)c3)n2)cc1 | – | – | 47 | – | – | – | 83 | 100
CCOC(=O)c1c(C)sc2c1N(C(=O)CCl)c1cc(Cl)ccc1S2 | – | – | 28 | – | – | – | 58 | 99
O=S(=O)(CCSc1nc2ccccc2o1)c1nc2ccccc2s1 | – | – | 83 | – | – | – | 29 | 99
COc1cccc(C2(O)CCN(C(=O)c3cccs3)CC2)c1 | – | – | 55 | – | – | – | – | –
CCC1=Nc2cc(C(=O)NCCCOC(C)C)ccc2Sc2ccccc21 | – | – | – | – | – | – | · | ·
COc1cccc(/C=N/NC(=O)c2c(C)nc3ccc(Br)cn23)c1O | 61.1 | – | 24.4 | – | – | 71.0 | 62.1 | 65.6
SMILES | APP 5UTR inh | KLF5 inh | Ba/F3 V617F tox | IEC-6 cytotox | BaF3 tox | aSyn UTR inh | BaF3 tox 2 | JAK2V617F conf
CCN(CC)S(=O)(=O)c1ccc(NC(=O)c2nc3nc(C)cc(C)n3n2)cc1 | · | – | – | – | – | – | · | ·
NS(=O)(=O)c1ccc(Nc2nc(-c3ccc(F)cc3)cs2)cc1 | – | – | – | – | – | – | · | ·
CCCCCCCCCCCC(=O)NC1CCS(=O)(=O)C1 (stereo unspecified) | – | – | 70 | – | – | – | – | –
O=C(NC1(C(F)(F)F)Oc2ccccc2O1)N1CCCC1 | – | – | 40 | – | – | – | – | 36
CC(=NC1CC1)c1c(-c2ccccc2)[nH]n(-c2nc3ccccc3s2)c1=O | – | – | – | – | – | – | · | ·
COCCNC(=O)C(OC(=O)c1ccco1)c1ccccc1F (stereo unspecified) | · | – | · | – | · | – | · | ·
CCC(=O)OCC(=O)N=c1sccn1Cc1ccc(C)cc1 | · | – | · | – | · | – | · | ·
Cc1ccc(OCc2cc(C(=O)N3CCC(c4ccccc4Cl)C3)no2)cc1C (stereo unspecified) | · | – | · | – | · | – | · | ·
Fc1ccc(-n2cc(-c3ccccc3)[n+]3c2SCC3)cc1 | – | – | 49 | – | 79 | – | · | ·
N#C/C(=C(\O)c1cc(Cl)sc1Cl)c1nc2ccccc2[nH]1 | · | – | · | – | · | – | · | ·
Cc1ccc(Cc2nnc(SCC(=O)Nc3ccccc3)n(N)c2=O)cc1 | · | · | · | · | · | – | · | ·
Cc1cc(C)c(S(=O)(=O)NC(C)C)c(C)c1-n1cnnn1 | – | – | – | – | – | – | · | ·
NC1=NC2(CCCCC2)N(c2ccc(F)cc2)C(N)=N1 | – | – | 23.5 | – | – | – | – | 32.7
COc1ccc(NC(=O)C(Cl)=C(Cl)Cl)cn1 | – | – | – | – | – | – | · | ·
O=C(NCC1CCCO1)C(Cc1ccccc1)N1C(=O)C2C3C=CC(C4CC34)C2C1=O (stereo unspecified) | – | – | – | – | – | – | · | ·
O=C1/C(=C/c2ccc(O)c(O)c2)SC(=S)N1Nc1ccccc1 | – | – | 38 | – | – | – | – | 67
CCOc1ccc(NC(=O)CSC(N)=O)cc1 | – | – | 74.5 | – | – | – | – | –
Cc1ccc(C=Nc2ccccc2C(N)=O)cc1 | – | – | 42 | – | – | – | 37 | 78
COc1ccc(-c2csc(NC3OC(=O)c4c3ccc(OC)c4OC)n2)cc1OC (stereo unspecified) | · | – | 27 | – | – | – | – | 31
OC1(c2ccc(Cl)c(Cl)c2)C[n+]2ccccc2N1Cc1ccccc1 (stereo unspecified) | · | – | 34 | – | – | – | – | 48
COC(=O)C1(C)Cc2cc(OC(C)=O)c(OC(C)=O)cc2N1 (stereo unspecified) | · | – | 37 | – | – | – | – | 46
COCc1cc(=O)[nH]c(SCC(=O)Nc2ccccc2)n1 | – | – | 95 | – | – | – | – | –
Cc1noc(NC(=O)c2ccc(Cl)c(Cl)c2)c1Cl | – | – | 29 | – | – | – | – | 47
COc1ccc(C)cc1NC(=O)C1CCN(C(=O)Cc2ccccc2)CC1 | – | – | 41 | – | – | – | – | –
Cc1cccc(Nc2nc(N)nc(CCl)n2)c1 | · | – | – | – | – | – | · | ·
SMILES | APP 5UTR inh | KLF5 inh | Ba/F3 V617F tox | IEC-6 cytotox | BaF3 tox | aSyn UTR inh | BaF3 tox 2 | JAK2V617F conf
COc1ccccc1NC(=O)CSc1nnc(C2CCCCC2)n1-c1ccccc1 | · | – | 30.2 | – | – | – | – | –
CC(=O)c1nn(-c2cccc(Br)c2)cc1C(=O)c1ccccc1 | – | – | 56 | – | – | – | – | –
Cc1ccc(/C=C2\SC(=S)N(CCC(=O)NNC(=O)c3ccccc3O)C2=O)cc1 | · | – | · | – | · | – | · | ·
CCOC(=O)C(=CNc1nc(-c2ccc3ccccc3c2)cs1)C(=O)OCC | · | – | · | – | · | – | · | ·
COC(=O)c1[nH]c2ccc(Br)cc2c1NC(=O)CN1CCN(C2CCCCC2)CC1 | – | – | 46 | – | – | 75 | – | –
CCOc1ccc(C(=O)N(Cc2ccc(OC)cc2)Cc2cc3cc(OC)ccc3[nH]c2=O)cc1 | – | – | 46 | – | – | – | – | –
